D1 ag = Allosteric Agonists of the Human D1 Dopamine Receptor: qHTS; D(1A) dopamine receptor (Homo sapiens), P21728; HEK293 T-REx D1 cells, calcium flux, agonist mode; activation, % at 2 µM; 360,000 tested, 1% active; AID 504660, 2011; in the data active = activation above about 30%; also: 0% is about no effect
Target sequence (P21728 whole entry, looked up): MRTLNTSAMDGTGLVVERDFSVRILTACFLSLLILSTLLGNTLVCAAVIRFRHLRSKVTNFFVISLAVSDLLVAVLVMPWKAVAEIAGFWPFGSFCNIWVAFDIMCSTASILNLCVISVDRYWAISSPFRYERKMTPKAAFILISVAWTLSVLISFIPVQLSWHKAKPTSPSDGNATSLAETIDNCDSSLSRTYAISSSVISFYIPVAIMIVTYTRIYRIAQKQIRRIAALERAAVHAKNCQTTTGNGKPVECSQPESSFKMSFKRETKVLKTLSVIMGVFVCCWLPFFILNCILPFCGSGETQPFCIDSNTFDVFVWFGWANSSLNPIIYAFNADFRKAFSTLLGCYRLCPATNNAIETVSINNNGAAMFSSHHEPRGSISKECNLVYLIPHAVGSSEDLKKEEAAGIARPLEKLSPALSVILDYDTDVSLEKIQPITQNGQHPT
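Tetracycline-induced HEK293 TREx D1 cells, force-coupled to calcium signalling, were dye-loaded with a no-wash calcium kit. Compound was pin-added after a 10 s baseline. Fluorescence was read kinetically at 1 cycle/s for 180 s, with calcium rises flagged as agonism.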
D1 potentiator = Potentiators of Human D1 Dopamine Receptor: qHTS | HEK293 TREx D1 cells, calcium flux, dopamine EC20 potentiation | potentiation, % at 10 µM | 360,000 tested, 0.036% active; in the data active = potentiation above about 30%; also: 0% is about no effect
DRD3 agonist = qHTS of D3 Dopamine Receptor Agonist: qHTS; D3R DiscoveRx beta-arrestin cells, luminescence, 90 min; max activation, %; AID 652048, 2013; D(3) dopamine receptor (Homo sapiens), P35462; 410,000 tested, 0.58% active; in the data active = max activation above about 30%; also: 0% is about no effect
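Agonist mode: compounds and dopamine controls were applied to plated cells for 90 min at 37 degrees C after an overnight attachment at 1500 cells/well. Luminescent read-out followed 30 - 60 minutes at room temperature with DiscoveRx detection reagent.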
D1 antag = Antagonist of Human D 1 Dopamine Receptor: qHTS | AID 504652, 2011 | 360,000 tested, 3.2% active | activity change, negative = inhibition, % at 10 µM | HEK293 TREx D1 cells, calcium flux, dopamine EC80; stronger effect = lower value | D(1A) dopamine receptor (Homo sapiens), P21728; in the data active = activity change below about -30%; also: % is scaled to controls: 0 for no effect and ±100 for the full control effect
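Compound effects on dopamine-evoked calcium signalling were measured in tetracycline-induced HEK293 Trex D1 cells. Dopamine at EC80 followed a 180 s compound pre-read, and fluorescence was tracked kinetically for 180 s more.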
DRD3 antagonist = qHTS of D3 Dopamine Receptor Antagonist: qHTS. D(3) dopamine receptor (Homo sapiens), P35462. D3R cells, DiscoveRx beta-arrestin luminescence, antagonist mode; stronger effect = lower value. max response, negative = inhibition, %. 360,000 tested, 2.5% active; in the data active = max response below about -50%; inconclusive = no clear call, values can overlap the other calls; also: % is scaled to controls: 0 for no effect and ±100 for the full control effect
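Cells plated overnight at 1500 cells/well, then exposed to library compounds with dopamine controls for 90 minutes at 37 degrees C. DiscoveRx reagent added for 30–60 minutes at room temperature; luminescence read, quantitative HTS format.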
BCR signal inh = qHTS Assay to Find Inhibitors of Chronic Active B-Cell Receptor Signaling | ABC-DLBCL IkBa-CBG/CBR reporter, luminescence ratio, 4 h | Potency, µM (highest dose often 46.1 µM), inactives show top-dose activity change, negative = inhibition, hits mostly inhibitors | 340,000 tested, 0.05% active | AID 493014, 2011; active = well fitted inhibition curve with a large enough effect in the signal ratio, with a control signal flat, not every such curve was filed as active; inconclusive = small, poorly fitted or top-dose-only effect, or effect the other way, or a change in a side signal; the % refers to the signal ratio;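 also: potency is read from the fitted curve at half-maximal effect; plate controls were basal doxycycline-induced cells for no effect and cells given 10 µM MG132 for full effect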
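TMD8 human ABC-DLBCL cells with doxycycline-inducible IκBα–green luciferase fusion and unfused red luciferase, in 0.5% FBS medium; compounds up to 46 uM, 4 h at 37C. Green/red luminescence ratio, filter-overlap corrected, fitted to concentration-response curves.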
* hit, by the source's call; u = inconclusive; x = no result given. Hits are enriched below; roughly 6% of the tested compounds scored in any of these assays.

SMILES | D1 ag | D1 potentiator | DRD3 agonist | D1 antag | DRD3 antagonist | BCR signal inh
CC(=O)Nc1ccc(NC(=O)CN2CCN(c3cccc(C(F)(F)F)c3)CC2)cc1 | 7.5 | 9.1 | -17.2 | -1.9 | -79.5* | 8.7%
CCOC(=O)C1=C(CSc2nc(C)ccc2C#N)OC(N)=C(C#N)C1c1cccc(OC)c1OC (stereo not given) | 6.2 | -7.4 | -20.1 | -70.1* | 0.0 | 0.8%
Cc1ccc(-c2nnc(Nc3ccc(F)cc3)c3ccccc23)cc1S(=O)(=O)N1CCN(C)CC1 | -0.7 | -0.8 | 2.0 | -18.4 | x | x
O=C(CN1CCN(c2cccc(C(F)(F)F)c2)CC1)NCc1ccccc1 | 2.0 | -5.5 | -9.2 | -44.7* | -14.5 | 6.5%
COc1ccc2oc(C(=O)OCC(=O)NC3CCS(=O)(=O)C3)c(C)c2c1 (stereo not given) | x | x | -7.3 | x | -17.8 | x
CCOC(=O)CSc1nc2ccc(NC(=O)c3ccc(C)cc3)cc2s1 | 11.1 | -1.9 | 0.1 | -27.0 | x | x
O=C(O)c1ccc(CN2C[C@@H](CO)O[C@@H](n3cnc4c(NCc5ccc(F)cc5)ncnc43)C2)cc1 | x | x | 8.6 | x | 10.8 | x
COc1ccc(-c2nc3sc(CCNS(=O)(=O)c4ccccc4)c(C)n3n2)cc1 | 13.5 | -1.2 | 8.2 | x | x | -4.8%
Clc1ccc(CNC2CCN(Cc3ccccc3)CC2)cc1 | 13.8 | -8.1 | -21.0 | -3.2 | -16.7 | -8.2%
Cc1ccc(/C=C2\CCOC2=O)cc1 | -0.1 | 0.2 | 2.9 | 14.5 | 4.9 | -14.0%
COc1cccc(-c2c(C(=O)N/N=C(\C)c3cccs3)nnn2-c2nonc2N)c1 | 215.9* | 0.4 | 1.5 | 21.6 | -7.4 | u
COC(=O)C(/C=N/OCc1ccc([N+](=O)[O-])cc1)NC(=O)c1cccc(Cl)c1 (stereo not given) | 40.7* | -10.2 | -11.0 | -5.4 | -8.8 | -9.3%
O=C(NC1CCCCC1)N1CCC(n2c(=O)[nH]c3ccccc32)CC1 | -0.3 | x | -7.1 | -4.8 | 0.0 | 2.8%
COc1ccc(C(CNC(=O)CNC(=O)c2cccc(C)c2)N2CCOCC2)cc1 (stereo not given) | 5.0 | x | 2.2 | -18.3 | -16.9 | -0.3%
COc1cc(Cn2c3ccc(NC(=O)NCCc4ccccc4)cc3c(=O)n2C)ccc1F | x | x | 0.0 | x | -5.8 | x
COc1ccccc1N/C(=N/c1nc(C)cc(C)n1)NC(C)=O | 4.3 | -6.3 | x | -0.5 | x | 1.4%
COc1ccccc1NC(=S)NNC(=O)c1cc(C)n(C)n1 | 0.6 | 1.1 | -4.4 | -3.5 | -50.4* | u
O=C(CN1C(=O)COc2ccccc21)NCCC1=CCCCC1 | 3.3 | -0.5 | 4.7 | -4.3 | 8.7 | u
CCOc1cc(-c2sc(Nc3ccc(CC)cc3)n[n+]2-c2ccccc2)ccc1OC | -0.1 | -1.5 | -6.1 | -4.2 | 4.1 | -13.6%
O=C(CSC(=S)N1CCCC1)N1CCN(S(=O)(=O)c2cccc([N+](=O)[O-])c2)CC1 | 4.8 | -4.5 | -23.7 | -32.9* | -6.7 | -3.4%
CCN(CC)CCCNc1cc(C(F)(F)F)c(C#N)c2nc3ccccc3n12 | 45.9* | -1.9 | -26.5 | -1.3 | 10.0 | 12.6%
COc1ccc2oc(=O)cc(CN3CCN(c4ccc(F)cc4)CC3)c2c1 | -0.3 | -0.1 | -20.3 | -1.7 | x | x
COc1cc(Cl)c(C)cc1NC(=O)c1cc2ccc3cccnc3c2[nH]1 | 2.2 | -0.1 | 4.0 | -8.1 | x | x
COc1cccc(-c2c(C(=O)N/N=C/c3sccc3C)nnn2-c2nonc2N)c1 | 2.0 | 1.8 | -1.7 | 8.1 | -3.2 | u
CCc1nnc(NC(=O)CCC(=O)N2CCN(Cc3ccc(C)cc3C)CC2)s1 | 1.4 | 1.4 | -14.2 | -4.2 | 1.5 | 1.3%
SMILES | D1 ag | D1 potentiator | DRD3 agonist | D1 antag | DRD3 antagonist | BCR signal inh
COc1cc(C2C3=C(CC(c4ccco4)CC3=O)Nc3ccccc3N2C(C)=O)cc(OC)c1OC (stereo not given) | 1.3 | -0.1 | 2.3 | -4.4 | -16.1 | -1.4%
CCOC(=O)C1=C(COC(=O)C(CC)c2ccccc2)NC(=O)NC1C (stereo not given) | 2.2 | -6.0 | 1.8 | -35.9* | 5.4 | u
CC(=O)Nc1ccc(S(=O)(=O)N2CCN(c3ccc([N+](=O)[O-])cc3)CC2)cc1 | 5.0 | -5.3 | 3.5 | -35.2* | -3.1 | 0.0%
Cc1cccc(C(=O)NCCc2nc3ccccc3n2Cc2ccc(Cl)cc2)c1 | 10.4 | 1.5 | 4.8 | -0.6 | x | x
COc1cc(OC)c(C2=NOC(C(=O)N3CCCc4ccccc43)C2)cc1Cl (stereo not given) | 2.4 | -2.9 | 31.5* | 5.4 | 4.9 | 16.1%
Brc1ccc(OCCCCN2CCCCC2)cc1 | 7.8 | 1.7 | -6.5 | -17.5 | -55.4* | -0.5%
CC(=O)NCCNC(=O)c1ccc2c(=O)n(CCc3ccccc3)c(=O)[nH]c2c1 | -0.3 | -1.6 | -2.1 | -66.8* | x | x
CCS(=O)(=O)N1CCC2(CC1)OC(=O)C(C)=C2C(=O)NCc1ccccc1C | 0.8 | -0.9 | 0.1 | -54.3* | x | x
CCCSc1ncc(Cl)c(C(=O)N(Cc2ccccc2)c2ccc(OC)cc2)n1 | 16.4 | -2.2 | -9.9 | -36.5* | x | x
CCC/C(O)=C1\C(=O)CC(C)(C)CC1=Nc1ccc(OC)cc1 | 0.7 | 51.2* | -6.5 | -6.3 | 7.7 | u
O=C(NCc1ccc(F)cc1)c1cc2n(n1)CCCN(Cc1ccc(F)cc1)C2=O | 3.4 | -1.9 | -4.7 | 10.4 | x | x
COc1ccc(CCNC(=O)Cn2c(=O)nc(-c3ccccc3)c3cc(Cl)ccc32)cc1OC | -0.5 | 0.5 | -12.2 | 5.7 | x | x
O=C(CCNC(=O)Cn1ccc2ccccc2c1=O)NCCN1CCN(c2cccc(Cl)c2)CC1 | 2.4 | -3.9 | 3.4 | 2.3 | -60.5* | u
CCOC(CNC(=O)c1ccc(N2CCc3ccccc32)c([N+](=O)[O-])c1)OCC | 12.0 | -9.1 | -11.9 | -37.0* | -66.9* | -5.4%
CC(C)(CC(=O)O)CC(=O)Nc1ccc(Cl)c(Cl)c1 | 1.0 | -3.2 | 2.9 | -58.3* | 14.6 | -8.0%
NC1=CC(=O)c2cccc3cccc1c23 | 0.3 | -2.4 | x | -10.8 | x | 16.8%
CCCS(=O)(=O)NC(=O)C1(C)CCN(C(=O)Cc2ccc(F)cc2)C1 (stereo not given) | x | x | 5.3 | x | 13.2 | x
Cc1ccc(-c2nc3ccc(C)cn3c2Cc2ccccc2C(F)(F)F)cc1 | x | x | -16.4 | x | -12.9 | x
Cc1c(N=NC2=C(O)CCCC2=O)c(=O)n(-c2ccccc2)n1C | 2.9 | 0.5 | -28.5 | -0.9 | -82.5* | 0.9%
O=C(NCc1ccc(F)cc1)c1cnc(N2CCCCC2)c2ccccc12 | -0.4 | -3.5 | 6.2 | -1.6 | x | x

Screening results as filed in PubChem BioAssay.
